Test [1] can be described thus: ACEA_ER_80hr: ACEA Biosciences xCELLigence Real-Time Cell Analysis on Estrogen Receptor Agonism for Proliferation (AID 2282667). To be noted: T47D proliferation, impedance (xCELLigence), 80 h. The procedure, abridged:
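Real-time impedance growth kinetics of human T-47D breast cells read 80 h after dosing, gain-of-signal fitted relative to DMSO. Compounds: 1:4 serial series, top final concentration 100 uM, n = 2.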

Test [2] can be described thus: APR_HepG2_CellCycleArrest_24hr: Apredica 24-hour HepG2 Assay for Cell Cycle Arrest (AID 2282905; active = hit-call score of the fitted dose curve at least 0.9, where 1 is the maximum; inactive = score below 0.9;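 also: cell cycle arrest scored as ratio of 2N to 4N nuclear DNA content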). As to conditions: imaging, actives raise or lower the signal. The essentials:
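HepG2 cells were exposed to compounds at 0.39–200 uM (ten concentrations, duplicate) in 0.5% v/v DMSO for 24 hr. After formaldehyde fixation and Triton permeabilization, Hoechst 33342-stained nuclei were imaged at 20x; DNA content was quantified, with bidirectional fitting against DMSO.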

Test [3] in a line: APR_HepG2_NuclearSize_24hr: Apredica 24-hour HepG2 Assay for Nuclear Size (AID 2282907; active = hit-call score of the fitted dose curve at least 0.9, where 1 is the maximum; inactive = score below 0.9). As to conditions: high-content imaging, actives raise or lower the signal. The procedure, abridged:
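HepG2 human liver cells were exposed for 24 hr to compounds at 0.39–200 uM (ten concentrations, duplicate) in 0.5% v/v DMSO. They were then formaldehyde-fixed, Triton-permeabilized and Hoechst 33342-stained, and nuclear diameter was imaged at 20x. Bidirectional fits were made against DMSO.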

Test [4] can be described thus: APR_HepG2_CellLoss_24hr: Apredica 24-hour HepG2 Assay for Cell Loss (AID 2282908; active = hit-call score of the fitted dose curve at least 0.9, where 1 is the maximum; inactive = score below 0.9;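 as to AC50: fit in both directions so a hit may be cell loss or gain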). To be noted: high-content imaging. The procedure, abridged:
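Compounds were tested at 0.39–200 uM in duplicate with 0.5% v/v DMSO final. Cells were then fixed in 3.7% formaldehyde, Hoechst 33342 nuclei were imaged at 20x by HCS, and cell number was fitted bidirectionally against DMSO.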

Test [5] can be described thus: APR_HepG2_MicrotubuleCSK_24hr: Apredica 24-hour HepG2 Assay for Microtubule CSK Stabilty (AID 2282909; active = hit-call score of the fitted dose curve at least 0.9, where 1 is the maximum; inactive = score below 0.9). To be noted: HepG2 microtubule cytoskeleton imaging, actives raise or lower the signal. The procedure, abridged:
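HepG2 cells exposed 24 h to compounds at 0.39–200 uM (duplicate, 0.5% v/v DMSO final), then fixed, permeabilized and immunostained for alpha-tubulin with Hoechst 33342. Cytoskeleton imaged at 20x; bidirectional fit versus DMSO baseline.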

Test [6] is described as follows: APR_HepG2_MitoticArrest_24hr: Apredica 24-hour HepG2 Assay for Mitotic Arrest (AID 2282910; active = hit-call score of the fitted dose curve at least 0.9, where 1 is the maximum; inactive = score below 0.9). As to conditions: high-content imaging, actives raise or lower the signal. The procedure, abridged: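 HepG2 human liver cells were exposed to compounds at 0.39–200 uM (10 concentrations, duplicate) in 0.5% v/v DMSO for 24 hr, then fixed and immunostained for phospho-histone H3 with Hoechst 33342. Mitotic arrest came from HCS fluorescent imaging, fitted bidirectionally against DMSO.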

Test [7] in a line: APR_HepG2_MitoMembPot_24hr: Apredica 24-hour HepG2 Assay for Mitochondrial Membrane Potential (AID 2282911; active = hit-call score of the fitted dose curve at least 0.9, where 1 is the maximum; inactive = score below 0.9). To be noted: imaging, actives raise or lower the signal. The procedure, abridged: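 Mitochondrial membrane potential imaged via MitoTracker Red CMXRos (250 nM, 30 min pre-fixation) in fixed HepG2 cells with Hoechst nuclear identification. Ten concentrations 0.39–200 uM, 24 h treatment, 0.5% DMSO; CCCP as positive control.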

Test [8] in a line: APR_HepG2_MitoMass_24hr: Apredica 24-hour HepG2 Assay for Mitochondrial Mass (AID 2282912; active = hit-call score of the fitted dose curve at least 0.9, where 1 is the maximum; inactive = score below 0.9). To be noted: high-content imaging, actives raise or lower the signal. The essentials: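 Human HepG2 liver cells were exposed for 24 hr to compounds at 0.39–200 uM (duplicates, 0.5% v/v DMSO final). They were stained live with 250 nM MitoTracker Red CMXRos for 30 min, fixed in 3.7% formaldehyde, and imaged by HCS fluorescence; signals were fitted bidirectionally against DMSO.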

Test [9] is described as follows: APR_HepG2_p53Act_24hr: Apredica 24-hour HepG2 Assay for p53 Activation (AID 2282913; active = hit-call score of the fitted dose curve at least 0.9, where 1 is the maximum; inactive = score below 0.9;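 also: p53 protein immunofluorescence averaged per cell in HepG2 with Hoechst nuclei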). To be noted: high-content imaging, actives raise or lower the signal. The procedure, abridged: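 Fluorescence imaging of formaldehyde-fixed HepG2 cells labelled for p53 and with Hoechst, 24 h after dosing (0.39–200 uM, duplicate wells, 0.5% v/v DMSO). Signal fitted in both directions relative to DMSO.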

Test [10] can be described thus: APR_HepG2_CellCycleArrest_72hr: Apredica 72-hour HepG2 Assay for Cell Cycle Arrest (AID 2282914; active = hit-call score of the fitted dose curve at least 0.9, where 1 is the maximum; inactive = score below 0.9). As to conditions: high-content imaging, actives raise or lower the signal. The procedure, abridged:
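Read-out: nuclear DNA content from Hoechst 33342 high-content imaging (20x, six fields/well) after 3.7% formaldehyde fixation, fitted bidirectionally against DMSO. Treatment was 72 h in HepG2, ten concentrations 0.39–200 uM, duplicate, 0.5% DMSO.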

Where “and” joins values, the source holds several entries; their conditions need not be identical. Equal values may be shown once. Records with an inconclusive call do not appear. A structure can be active in one record and inactive in another. Calls of active or inactive are those of the source. The calls were made as follows, unless noted: active = hit-call score of the fitted dose curve at least 0.9, where 1 is the maximum; inconclusive = response in the unintended direction; inactive = score below 0.9.

For `CCCCCCCCCO`, the compound was classed as inactive in test [1].
As to `C1=COCCC1`, the outcome in test [1] was inactive.
The same measure, in the same setting: under `CCCO` stands “inactive”; under `CCC=C(C)C=O`, “inactive”; under `CC/C=C\CCCCO`, “inactive”.
The same measure, in the same setting: the value for `CCCCCCCCCCCCCCCCCC(=O)OCCCCCCCCCCCCCC(C)C` was “inactive”.
On the same count and under the same terms, under `CCOC(=O)CC(C)C` stands “inactive”.
As for `O=C(C=Cc1ccccc1)OCCCc1ccccc1`, the outcome in test [1] was inactive.
On the same count and under the same terms, the value for `CN1CCc2cccc3c2[C@H]1Cc1ccc(O)c(O)c1-3` was “inactive”.
Same read-out and setting: the value for `OC[C@H]1O[C@@H](O[C@H]2[C@H](O)[C@@H](O)[C@H](O)O[C@@H]2CO)[C@H](O)[C@@H](O)[C@H]1O` was “inactive”.
Take `CCC(C)(CCCC(C)C)OC(C)=O` (configuration not stated): the outcome in test [1] was inactive.
Still for that read-out and setting: the value for `Cc1cccc(O)c1` was “inactive”.
In general, AC50 refers to the midpoint of the concentration-response curve, whichever way the signal moves. As to `O=c1cc(-c2ccc(O)cc2)oc2cc(O)cc(O)c12`, the AC50 in test [1] was 1.33 µM (active).
With `CC(C)(O)CCc1ccccc1`, in test [1], the compound was called inactive.
Still for that read-out and setting: under `CCC(C)(C)C1CCC(OC)CC1` (configuration not stated) stands “inactive”; under `COc1ccc(OC)cc1`, “inactive”; under `NC(N)=NC(N)=NCCc1ccccc1`, “inactive”.
The same measure, in the same setting: under `CC(C)(C)C1CCC(O)CC1` (configuration not stated) stands “inactive”; under `[Na+]`, “inactive”.
With `OCCCO`, the outcome in [1] was inactive.
For `S=c1[nH][nH]c(=S)s1`, the concentration at half-maximal activity (AC50) in test [1] is 2.68 µM (active).
Consider `CC(=O)N(C)C`, for which, in test [1], the compound was called inactive.
Regarding `CCCCCCCCCCOC(=O)c1ccccc1C(=O)OCCCCCCCC`, the call in test [1] was inactive.
Still for that read-out and setting: under `CC=CC(=O)C1=C(C)C=CCC1(C)C` stands “inactive”; under `CCOC(=O)C=Cc1ccccc1`, “inactive”.
Still for that read-out and setting: under `N[C@@H](CCC(=O)O)C(=O)O` stands “inactive”.
In the case of `C/C=C(\C)C(=O)OC/C=C(\C)CCC=C(C)C`, in test [1], the result was inactive.
Turning to `CCOC(=O)CCCCCCCCC(=O)OCC`, the call in test [1] was inactive.
Turning to `CC1=CC(=O)[C@H]2C[C@@H]1C2(C)C`, the compound was classed as inactive in test [1].
Regarding `CC(C)Cc1ccccc1`, in [1], the compound was classed as inactive.
The same measure, in the same setting: the value for `CC(C)C(=O)c1ccccc1` was “inactive”; that for `O=S(=O)(O)c1cc(O)c(O)c(S(=O)(=O)O)c1` was “inactive”; that for `COC(=O)c1ccc(C(=O)OC)cc1` was “inactive”.
The same measure, in the same setting: the value for `C=C/C(C)=C/C/C=C(\C)CCC=C(C)C` was “inactive”; that for `CCCCCc1cccc(=O)o1` was “inactive”; that for `CC(=O)C1=C(C)[C@@H]2C[C@@]3(C1)[C@H](C)CC[C@H]3C2(C)C` was “inactive”.
In the case of `CC1=C(C=O)C(C)(C)CCC1`, in test [1], the AC50 is 3.65 µM (active).
In the case of `CC(O)COCC(C)O` (configuration not stated), in [1], the compound was classed as inactive.
On to `CC1(C)CC(N)CC(C)(CN)C1` (configuration not stated), for which the result in [1] was inactive.
Take `CN(C)CCCNCCCN(C)C`: the result in test [1] was inactive.
Still for that read-out and setting: under `O=C(O)c1ccccc1O` stands “inactive”.
Still for that read-out and setting: under `CN(C)C` stands “inactive”; under `N=C1N=C(N)c2ccccc21`, “inactive”.
As to `CCCCCCOC(C)=O`, in test [1], the compound was called inactive.
On to `CC(C)CCOC(=O)CC(C)C`, for which the compound was classed as inactive in [1].
Same read-out and setting: under `CC(C)N1C(=O)c2ccccc2C1=O` stands “inactive”; under `NS(=O)(=O)c1cc(C(=O)O)c(NCc2ccco2)cc1Cl`, “inactive”.
On to `CC12CCC(C1)C(C)(C)C2O` (configuration not stated), for which, in test [1], the compound was classed as inactive.
Take `CCCCCCCCCCCCS`: the outcome in test [1] was inactive.
On the same count and under the same terms, the value for `CC(C)OB(OC(C)C)OC(C)C` was “inactive”.
With `CC/C(=C(\c1ccccc1)c1ccc(OCCN(C)C)cc1)c1ccccc1`, the compound was called inactive in test [2], in test [3] and in [10]. The AC50 in test [4] was 14.5 µM (active) and 17.8 µM (active); in test [5], 35.4 µM (active) and 44.5 µM (active); in test [6], 7.3 µM (active) and 6.94 µM (active); in [7] it was 39.2 µM (active) and 24.9 µM (active); in [8], 6.38 µM (active) and 7.4 µM (active); in [9], 16.1 µM (active) and 11.3 µM (active). Also, the AC50 in test [10] was 29.4 µM (active).
On to `CC(=O)c1cccnc1`, for which the compound was called inactive in [1].
`Nc1ccc(N)c([N+](=O)[O-])c1`: in test [1], the result was inactive.
Turning to `CCCCCC1C(=O)CCC1CC(=O)OC` (configuration not stated), the AC50 in test [1] is 50 µM (active).
As to `CC(=O)CCC(=O)O`, the call in test [1] was inactive.
`CC/C=C\CCOC(=O)C(C)C`: the call in test [1] was inactive.
Turning to `CCO[Si](CCC#N)(OCC)OCC`, in test [1], the result was inactive.
In the case of `C#C[C@]1(O)CC[C@H]2[C@@H]3CCc4cc(O)ccc4[C@H]3CC[C@@]21C`, the AC50 is 36.8 µM (active) in [2]; 24.3 µM (active) in test [4]; 10.9 µM (active) in [6]; 87.5 µM (active) in test [9]; 27.9 µM (active) in test [10]. In addition, the call in test [3], in test [5], in test [7] and in test [8] was inactive.
For the compound `CC(CO)c1ccccc1` (configuration not stated), the compound was called inactive in test [1].
For the compound `C[C@]12CC[C@@H]3c4ccc(O)cc4CC[C@H]3[C@@H]1CC[C@@H]2O`, the compound was classed as inactive in [2], in test [3], in test [7], in test [8] and in test [10]. The AC50 in test [4] is 18.7 µM (active); in test [5] it was 32.4 µM (active); in test [6], 22.6 µM (active); in test [9], 25.1 µM (active).
As for `C=CCOCC(O)CO` (configuration not stated), the AC50 in [1] is 0.0285 µM (active).
Consider `NC(=O)c1cnccn1`, for which, in test [1], the compound was called inactive.
Regarding `O=S1(=O)CC=CC1`, the compound was classed as inactive in test [1].
With `CCC(=O)OC/C=C(\C)CCC=C(C)C`, in [1], the AC50 is 0.0916 µM (active).
Turning to `CCOC(=O)C(=O)OCC`, in test [1], the compound was classed as inactive.
`Cc1cc(N)n(-c2ccccc2)n1`: the outcome in test [1] was inactive.
Take `c1ccc2scnc2c1`: the result in test [1] was inactive.
For the compound `CCOCC(C)O` (configuration not stated), the compound was called inactive in test [1].
On the same count and under the same terms, under `CCC(C)(C)c1cc(O)c(C(C)(C)CC)cc1O` stands “inactive”.
Consider `CC(=O)c1ccc2ccccc2c1`, for which the result in [1] was inactive.
Still for that read-out and setting: the value for `[Cu+]` was “inactive”; that for `CCCCCCCCCCCCCC(=O)OCC` was “inactive”.
For `O=C(c1ccc(OCCN2CCCCC2)cc1)c1c(-c2ccc(O)cc2)sc2cc(O)ccc12`, the compound was called inactive in test [2], in test [3], in test [4], in test [5], in [6] and in test [7]. Also, the outcome in test [8], in test [9] and in [10] was inactive.
As for `O=C(O)C(F)(F)C(F)(F)C(F)(F)C(F)(F)C(F)(F)C(F)(F)C(F)(F)C(F)F`, the AC50 in [1] was 14.6 µM (active).
